Holding throughout (assay): DAPPL (digital affinity profiling via proximity ligation, sequencing); 10 mM Tris-HCl pH 7.5, 50 mM NaCl, 1 mM DTT, 4% glycerol, room temperature, 30 min; GST-TFs on glutathione beads, 16-mer random dsDNA library, 0.1% formaldehyde crosslink after washing; high values mean tight binding
What all share (settings): protein: recombinant; tags: N-terminal GST; dsDNA, one strand shown

One assay addresses T1, FLI1 (Homo sapiens, UniProt Q01543 1-452).
T1 sequence: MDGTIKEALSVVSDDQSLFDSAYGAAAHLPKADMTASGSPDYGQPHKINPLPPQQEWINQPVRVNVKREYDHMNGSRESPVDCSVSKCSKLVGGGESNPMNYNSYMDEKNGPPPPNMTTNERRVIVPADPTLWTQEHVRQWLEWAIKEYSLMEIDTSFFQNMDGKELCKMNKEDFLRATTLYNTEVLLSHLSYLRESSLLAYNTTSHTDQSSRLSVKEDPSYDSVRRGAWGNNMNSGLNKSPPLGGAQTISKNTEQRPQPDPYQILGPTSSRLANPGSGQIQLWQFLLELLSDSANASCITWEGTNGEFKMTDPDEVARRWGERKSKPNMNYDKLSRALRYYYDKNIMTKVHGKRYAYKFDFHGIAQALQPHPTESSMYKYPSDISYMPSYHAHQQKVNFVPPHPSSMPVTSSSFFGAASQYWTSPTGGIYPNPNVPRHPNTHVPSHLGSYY
The essentials:
(§1)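 GST fusions of human transcription factors were expressed in yeast and captured with glutathione beads. Once given DNA barcodes and pooled alongside a tag-only sample, they were incubated for 30 min at room temperature with 200 nmole of a random double-stranded 16-mer DNA library in Tris/NaCl/DTT/glycerol buffer, then washed, crosslinked (0.1% formaldehyde), proximity-ligated, PCR-amplified and sequenced on an Illumina NextSeq500. The binding signal of each hexamer is its read frequency for a factor divided by its frequency for the tag-only sample.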

For another assay, the target named is T2, ELK1 (Homo sapiens, UniProt P19419 1-428).
T2 sequence: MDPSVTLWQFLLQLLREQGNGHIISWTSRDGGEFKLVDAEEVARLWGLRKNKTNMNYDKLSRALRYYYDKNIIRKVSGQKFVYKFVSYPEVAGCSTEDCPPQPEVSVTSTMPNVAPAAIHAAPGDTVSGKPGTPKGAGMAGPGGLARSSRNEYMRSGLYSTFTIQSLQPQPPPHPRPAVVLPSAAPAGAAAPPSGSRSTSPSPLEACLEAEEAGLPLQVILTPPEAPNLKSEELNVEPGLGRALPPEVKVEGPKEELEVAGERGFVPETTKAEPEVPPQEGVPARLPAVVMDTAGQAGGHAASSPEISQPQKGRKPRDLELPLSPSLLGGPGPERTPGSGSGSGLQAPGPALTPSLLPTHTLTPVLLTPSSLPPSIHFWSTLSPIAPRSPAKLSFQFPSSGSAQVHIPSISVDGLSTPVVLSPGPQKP
The essentials:
as §1

In a further assay the target is T3, GABPA (Homo sapiens, UniProt Q06546 1-454).
T3 sequence: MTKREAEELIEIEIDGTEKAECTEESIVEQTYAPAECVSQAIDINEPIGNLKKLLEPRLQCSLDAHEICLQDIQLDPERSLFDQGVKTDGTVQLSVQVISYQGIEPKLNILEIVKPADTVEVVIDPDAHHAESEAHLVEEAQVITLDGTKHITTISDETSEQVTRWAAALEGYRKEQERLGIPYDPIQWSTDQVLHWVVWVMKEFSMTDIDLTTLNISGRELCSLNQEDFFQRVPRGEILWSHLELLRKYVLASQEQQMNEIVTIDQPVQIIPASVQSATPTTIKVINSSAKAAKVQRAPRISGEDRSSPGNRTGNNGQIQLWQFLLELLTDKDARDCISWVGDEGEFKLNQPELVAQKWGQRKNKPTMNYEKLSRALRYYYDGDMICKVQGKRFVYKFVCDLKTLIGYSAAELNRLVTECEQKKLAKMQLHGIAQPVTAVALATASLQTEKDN
An outline of the steps: as §1

The next assay deals with T4, ERG (Homo sapiens, UniProt P11308 1-479).
T4 sequence: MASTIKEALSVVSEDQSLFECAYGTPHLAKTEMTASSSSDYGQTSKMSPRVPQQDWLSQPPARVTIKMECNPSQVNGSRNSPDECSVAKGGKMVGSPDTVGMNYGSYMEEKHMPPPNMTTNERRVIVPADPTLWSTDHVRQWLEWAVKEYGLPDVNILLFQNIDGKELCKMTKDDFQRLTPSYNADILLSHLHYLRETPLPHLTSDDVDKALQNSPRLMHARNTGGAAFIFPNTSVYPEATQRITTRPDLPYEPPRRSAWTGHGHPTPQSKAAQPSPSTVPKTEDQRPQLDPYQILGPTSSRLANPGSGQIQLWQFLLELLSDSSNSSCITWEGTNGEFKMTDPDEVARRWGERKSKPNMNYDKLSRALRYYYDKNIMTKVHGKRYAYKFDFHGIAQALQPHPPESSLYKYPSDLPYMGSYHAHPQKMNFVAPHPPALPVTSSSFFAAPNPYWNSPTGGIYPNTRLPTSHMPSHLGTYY
An outline of the steps:
as §1

The target of another assay is ELF1 (Homo sapiens, UniProt P32519 1-619). The essentials: as §1
Sequence of ELF1 (P32519 whole entry): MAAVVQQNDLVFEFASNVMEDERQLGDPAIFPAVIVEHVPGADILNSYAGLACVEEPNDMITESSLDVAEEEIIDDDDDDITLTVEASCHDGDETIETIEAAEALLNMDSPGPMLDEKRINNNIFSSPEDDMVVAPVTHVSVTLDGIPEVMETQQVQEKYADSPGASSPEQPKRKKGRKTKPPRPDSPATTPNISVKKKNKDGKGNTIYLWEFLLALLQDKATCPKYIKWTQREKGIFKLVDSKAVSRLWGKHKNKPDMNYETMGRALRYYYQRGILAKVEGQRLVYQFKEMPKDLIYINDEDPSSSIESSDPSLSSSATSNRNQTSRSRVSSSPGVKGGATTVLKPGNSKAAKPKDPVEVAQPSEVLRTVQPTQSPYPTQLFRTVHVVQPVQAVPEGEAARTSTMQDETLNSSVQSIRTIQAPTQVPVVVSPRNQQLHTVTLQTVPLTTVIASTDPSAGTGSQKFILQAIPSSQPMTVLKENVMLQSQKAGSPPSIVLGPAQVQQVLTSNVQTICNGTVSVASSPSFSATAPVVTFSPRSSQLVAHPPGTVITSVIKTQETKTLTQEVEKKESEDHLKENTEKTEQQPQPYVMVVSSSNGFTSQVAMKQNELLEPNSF
For a further assay, the target named is T5, EHF (Homo sapiens, UniProt Q9NZC4 1-300).
T5 sequence: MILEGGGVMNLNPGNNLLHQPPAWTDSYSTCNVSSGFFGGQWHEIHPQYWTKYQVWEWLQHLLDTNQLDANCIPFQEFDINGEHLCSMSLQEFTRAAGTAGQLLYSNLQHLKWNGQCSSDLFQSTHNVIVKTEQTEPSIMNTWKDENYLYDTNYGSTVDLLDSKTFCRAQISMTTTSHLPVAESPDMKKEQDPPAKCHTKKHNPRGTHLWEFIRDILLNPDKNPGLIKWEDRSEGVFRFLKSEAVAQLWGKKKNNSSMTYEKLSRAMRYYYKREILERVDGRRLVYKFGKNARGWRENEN
The essentials: as §1

For the next assay, the target named is SPI1 (Homo sapiens, UniProt P17947 1-270). The essentials: as §1
Another assay addresses SPIB (Homo sapiens, UniProt Q01892 1-262). An outline of the steps: as §1
The next assay addresses T6, ELK3 (Homo sapiens, UniProt P41970 1-407).
T6 sequence: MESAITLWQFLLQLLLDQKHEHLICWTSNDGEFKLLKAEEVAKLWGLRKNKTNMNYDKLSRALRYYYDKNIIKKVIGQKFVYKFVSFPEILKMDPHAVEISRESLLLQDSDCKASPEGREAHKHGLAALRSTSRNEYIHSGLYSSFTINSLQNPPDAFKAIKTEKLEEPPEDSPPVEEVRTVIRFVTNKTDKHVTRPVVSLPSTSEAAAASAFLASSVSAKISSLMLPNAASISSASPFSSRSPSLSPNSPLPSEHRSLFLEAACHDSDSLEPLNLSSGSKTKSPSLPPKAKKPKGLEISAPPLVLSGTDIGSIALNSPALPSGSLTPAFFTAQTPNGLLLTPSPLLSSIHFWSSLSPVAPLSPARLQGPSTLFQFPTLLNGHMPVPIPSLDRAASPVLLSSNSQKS
An outline of the steps:
as §1

The target in another assay is T7, FEV (Homo sapiens, UniProt Q99581 1-238).
T7 sequence: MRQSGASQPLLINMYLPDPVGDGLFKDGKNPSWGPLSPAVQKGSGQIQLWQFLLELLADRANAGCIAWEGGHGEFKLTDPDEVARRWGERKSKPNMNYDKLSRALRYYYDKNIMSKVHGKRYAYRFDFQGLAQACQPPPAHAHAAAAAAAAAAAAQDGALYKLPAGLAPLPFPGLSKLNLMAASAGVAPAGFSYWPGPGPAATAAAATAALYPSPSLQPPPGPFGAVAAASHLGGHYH
The essentials:
as §1

The target in another assay is ETV5 (Homo sapiens, UniProt P41161 1-510). An outline of the steps: as §1
Sequence of ETV5 (P41161 whole entry): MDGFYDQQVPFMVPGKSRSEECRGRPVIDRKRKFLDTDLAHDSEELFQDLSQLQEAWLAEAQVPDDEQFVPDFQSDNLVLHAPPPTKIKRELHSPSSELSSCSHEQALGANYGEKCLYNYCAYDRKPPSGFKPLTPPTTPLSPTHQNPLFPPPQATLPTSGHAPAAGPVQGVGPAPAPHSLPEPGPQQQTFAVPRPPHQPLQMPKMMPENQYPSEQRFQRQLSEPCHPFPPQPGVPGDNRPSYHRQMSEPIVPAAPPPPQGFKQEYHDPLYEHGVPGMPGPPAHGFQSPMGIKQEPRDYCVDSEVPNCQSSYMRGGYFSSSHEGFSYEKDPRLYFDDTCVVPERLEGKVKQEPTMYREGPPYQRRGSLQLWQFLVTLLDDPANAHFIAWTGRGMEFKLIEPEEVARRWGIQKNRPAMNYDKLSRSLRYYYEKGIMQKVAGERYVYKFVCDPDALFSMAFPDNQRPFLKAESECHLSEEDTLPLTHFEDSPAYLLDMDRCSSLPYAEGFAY
The target in another assay is T8, SPIC (Homo sapiens, UniProt Q8N5J4 1-248).
T8 sequence: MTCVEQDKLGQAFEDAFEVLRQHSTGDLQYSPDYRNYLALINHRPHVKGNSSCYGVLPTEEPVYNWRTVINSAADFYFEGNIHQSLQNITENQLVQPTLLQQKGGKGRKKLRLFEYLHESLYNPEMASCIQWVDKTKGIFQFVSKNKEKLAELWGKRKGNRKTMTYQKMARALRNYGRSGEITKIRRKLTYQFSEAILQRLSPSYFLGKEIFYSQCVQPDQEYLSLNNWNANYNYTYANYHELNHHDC
An outline of the steps: as §1

Another assay concerns the target ELF4 (Homo sapiens, UniProt Q99607 1-663). The essentials:
as §1

The next assay deals with T9, ELK4 (Homo sapiens, UniProt P28324-2 1-405).
T9 sequence: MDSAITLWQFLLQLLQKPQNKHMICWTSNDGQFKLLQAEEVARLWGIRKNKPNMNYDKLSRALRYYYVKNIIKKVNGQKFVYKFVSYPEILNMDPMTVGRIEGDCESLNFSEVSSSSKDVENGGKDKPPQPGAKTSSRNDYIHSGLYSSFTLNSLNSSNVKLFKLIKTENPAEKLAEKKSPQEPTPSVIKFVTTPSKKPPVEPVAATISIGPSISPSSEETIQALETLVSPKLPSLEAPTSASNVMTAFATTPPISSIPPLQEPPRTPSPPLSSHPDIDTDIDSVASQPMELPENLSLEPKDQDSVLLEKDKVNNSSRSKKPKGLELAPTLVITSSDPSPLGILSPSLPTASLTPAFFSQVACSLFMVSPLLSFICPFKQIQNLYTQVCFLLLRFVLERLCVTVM
The essentials:
as §1

A further assay deals with T10, ETV2 (Homo sapiens, UniProt O00321 1-342).
T10 sequence: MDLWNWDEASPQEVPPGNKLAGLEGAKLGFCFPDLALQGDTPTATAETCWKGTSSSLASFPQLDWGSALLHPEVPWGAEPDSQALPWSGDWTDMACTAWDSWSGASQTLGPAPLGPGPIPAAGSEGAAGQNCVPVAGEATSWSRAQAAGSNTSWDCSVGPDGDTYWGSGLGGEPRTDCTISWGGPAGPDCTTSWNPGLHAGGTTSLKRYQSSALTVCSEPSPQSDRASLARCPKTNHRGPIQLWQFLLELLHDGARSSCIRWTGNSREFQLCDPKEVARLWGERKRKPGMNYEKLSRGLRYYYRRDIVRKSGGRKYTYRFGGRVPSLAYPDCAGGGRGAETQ
The essentials:
as §1

Another assay concerns the target T11, ELF3 (Homo sapiens, UniProt P78545 1-371).
T11 sequence: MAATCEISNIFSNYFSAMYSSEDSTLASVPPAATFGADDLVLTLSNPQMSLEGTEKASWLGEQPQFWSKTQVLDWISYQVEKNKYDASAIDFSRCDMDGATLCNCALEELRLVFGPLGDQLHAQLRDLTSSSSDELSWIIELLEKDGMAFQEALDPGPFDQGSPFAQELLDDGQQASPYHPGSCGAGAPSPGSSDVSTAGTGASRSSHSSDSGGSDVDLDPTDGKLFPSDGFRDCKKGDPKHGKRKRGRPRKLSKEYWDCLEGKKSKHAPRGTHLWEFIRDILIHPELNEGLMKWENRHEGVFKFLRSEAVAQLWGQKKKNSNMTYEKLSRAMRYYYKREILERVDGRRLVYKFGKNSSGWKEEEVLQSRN
An outline of the steps:
as §1

A further assay deals with ETV1 (Homo sapiens, UniProt P50549 1-477). An outline of the steps: as §1
Sequence of ETV1 (P50549 whole entry): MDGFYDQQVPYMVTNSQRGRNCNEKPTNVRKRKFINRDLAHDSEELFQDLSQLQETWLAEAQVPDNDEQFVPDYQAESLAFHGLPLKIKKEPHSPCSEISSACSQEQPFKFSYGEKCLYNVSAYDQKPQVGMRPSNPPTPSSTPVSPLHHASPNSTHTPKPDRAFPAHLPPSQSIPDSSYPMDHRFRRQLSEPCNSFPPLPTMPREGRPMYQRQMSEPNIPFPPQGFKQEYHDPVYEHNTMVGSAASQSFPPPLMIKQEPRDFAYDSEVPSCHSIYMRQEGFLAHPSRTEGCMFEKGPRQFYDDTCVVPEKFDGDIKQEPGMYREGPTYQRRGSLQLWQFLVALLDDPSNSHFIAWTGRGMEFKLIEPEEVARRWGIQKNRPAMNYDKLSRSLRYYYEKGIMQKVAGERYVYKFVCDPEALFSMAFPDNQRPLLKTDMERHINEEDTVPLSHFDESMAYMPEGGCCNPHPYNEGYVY

Sequence of SPIB (Q01892 whole entry): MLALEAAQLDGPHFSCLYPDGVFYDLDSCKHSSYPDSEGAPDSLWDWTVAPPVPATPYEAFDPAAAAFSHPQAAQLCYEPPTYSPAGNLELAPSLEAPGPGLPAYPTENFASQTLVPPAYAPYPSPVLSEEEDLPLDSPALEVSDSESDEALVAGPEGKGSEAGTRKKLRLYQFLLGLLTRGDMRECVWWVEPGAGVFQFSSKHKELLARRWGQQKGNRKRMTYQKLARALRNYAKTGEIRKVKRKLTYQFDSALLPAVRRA
Sequence of ELF4 (Q99607 whole entry): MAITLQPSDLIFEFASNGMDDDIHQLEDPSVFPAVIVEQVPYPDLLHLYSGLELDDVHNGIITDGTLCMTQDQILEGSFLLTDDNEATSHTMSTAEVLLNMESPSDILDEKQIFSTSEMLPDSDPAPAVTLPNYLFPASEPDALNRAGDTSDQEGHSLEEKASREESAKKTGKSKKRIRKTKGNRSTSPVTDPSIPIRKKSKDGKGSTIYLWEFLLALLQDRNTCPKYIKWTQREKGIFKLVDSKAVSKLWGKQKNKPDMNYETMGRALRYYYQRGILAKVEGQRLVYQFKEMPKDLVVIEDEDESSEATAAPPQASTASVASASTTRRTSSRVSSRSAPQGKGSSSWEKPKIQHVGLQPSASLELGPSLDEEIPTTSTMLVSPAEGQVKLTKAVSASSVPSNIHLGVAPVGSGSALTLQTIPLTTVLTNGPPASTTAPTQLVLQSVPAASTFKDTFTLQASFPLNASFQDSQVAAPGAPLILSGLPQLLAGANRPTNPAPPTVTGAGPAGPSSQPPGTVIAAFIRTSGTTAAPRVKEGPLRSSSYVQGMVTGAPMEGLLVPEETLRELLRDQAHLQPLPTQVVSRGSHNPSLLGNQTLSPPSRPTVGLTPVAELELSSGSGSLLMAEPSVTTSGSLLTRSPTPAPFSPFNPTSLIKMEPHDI

CGCCCC: the binding signal with FLI1 was 1.12 fold enrichment (6-mer frequency, TF over GST control); with ELK1 it was 1.17 fold enrichment (6-mer frequency, TF over GST control); in the assay with GABPA it was 1.11 fold enrichment (6-mer frequency, TF over GST control); in the assay with ERG, 1.14 fold enrichment (6-mer frequency, TF over GST control); in the assay with ELF1 it was 1.22 fold enrichment (6-mer frequency, TF over GST control); in the assay with EHF, 1.19 fold enrichment (6-mer frequency, TF over GST control). For the same sequence, the binding signal in the assay with SPI1 is 1.18 fold enrichment (6-mer frequency, TF over GST control); with SPIB, 1.1 fold enrichment (6-mer frequency, TF over GST control); with ELK3, 1.18 fold enrichment (6-mer frequency, TF over GST control); in the assay with FEV, 1.21 fold enrichment (6-mer frequency, TF over GST control); in the assay with ETV5 it was 1.23 fold enrichment (6-mer frequency, TF over GST control); with SPIC, 1.24 fold enrichment (6-mer frequency, TF over GST control). In addition, the binding signal in the assay with ELF4 is 1.28 fold enrichment (6-mer frequency, TF over GST control); with ELK4, 1.06 fold enrichment (6-mer frequency, TF over GST control); with ETV2, 1.02 fold enrichment (6-mer frequency, TF over GST control); with ELF3 it was 1.09 fold enrichment (6-mer frequency, TF over GST control); in the assay with ETV1, 1.25 fold enrichment (6-mer frequency, TF over GST control).
With AACGCC, the binding signal is 1.07 fold enrichment (6-mer frequency, TF over GST control) with FLI1; 1.1 fold enrichment (6-mer frequency, TF over GST control) with ELK1; 1.08 fold enrichment (6-mer frequency, TF over GST control) with GABPA; 1.06 fold enrichment (6-mer frequency, TF over GST control) with ERG; 1.09 fold enrichment (6-mer frequency, TF over GST control) in the assay with ELF1; 1.15 fold enrichment (6-mer frequency, TF over GST control) with EHF. In addition, the binding signal with SPI1 was 1.06 fold enrichment (6-mer frequency, TF over GST control); with SPIB, 1.11 fold enrichment (6-mer frequency, TF over GST control); with FEV it was 1.11 fold enrichment (6-mer frequency, TF over GST control); with ETV5, 1.07 fold enrichment (6-mer frequency, TF over GST control); with SPIC, 1.03 fold enrichment (6-mer frequency, TF over GST control); with ELF4 it was 1.15 fold enrichment (6-mer frequency, TF over GST control). For the same sequence, the binding signal with ELK4 is 1.2 fold enrichment (6-mer frequency, TF over GST control); in the assay with ETV2, 1.08 fold enrichment (6-mer frequency, TF over GST control); with ELF3 it was 1.08 fold enrichment (6-mer frequency, TF over GST control); with ETV1, 1.1 fold enrichment (6-mer frequency, TF over GST control).

(Values after PMC7862700, “An all-to-all approach to the identification of sequence-specific readers for epigenetic DNA modifications on cytosine”.)
